From PubChem BioAssay (NCATS)
Records with an inconclusive call do not appear. Entries that show only a call come without a potency. Some compounds were tested as several samples or in several runs, with calls that do not always agree. Calls of active or inactive are those of the source. The call rests on the fitted dose curve; in most records, active means well fitted curve in the direction sought with a large enough effect; inconclusive means small, poorly fitted or top-dose-only effect, or another doubt; inactive means no such curve, though single readings can be large; an effect the other way counts as inactive or inconclusive.

How the values were obtained:
[1] = biological target: Glutathione peroxidase 1 (Homo sapiens) (UniProt P07203); assay: Primary qHTS Assay for Inhibitors of Recombinant Selenoprotein Glutathione Peroxidase 1 (GPX1) (AID 1845191); further: nearly all actives have a fitted effect of over 65% in size; further: potency means the concentration at half of the fitted maximal effect
Procedure, shortened: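 GR-coupled assay: compounds preincubated 30 min at room temperature with GPX1, then reaction started with CHP; final 10 nM GPX1, 1 mM GSH, 0.5 mM CHP, 0.5 mM NADPH, 100 nM GR, 0.01% BSA, pH 7.5 Tris buffer. NADPH fluorescence (340/450 nm) read at 0 and 15 min.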

[2] = biological target: Phospholipid hydroperoxide glutathione peroxidase GPX4 (Homo sapiens) (UniProt P36969); assay: Primary qHTS Assay for Inhibitors of Recombinant Selenoprotein Glutathione Peroxidase 4 (GPX4) (AID 1845192); further: nearly all actives have a fitted effect of over 65% in size; further: potency means the concentration at half of the fitted maximal effect; on activity change, negative = inhibition: series mostly up to about 50 µM
Procedure, shortened: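 GR-coupled assay: recombinant GPX4 preincubated 30 min with compound at room temperature; final 200 nM GPX4, 1 mM GSH, 0.5 mM cumene hydroperoxide, 0.5 mM NADPH, 100 nM GR, 0.01% BSA, pH 7.5 Tris. NADPH fluorescence (340/450 nm) read at 0 and 15 min.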

[3] = Primary fluorescence-based thiol-reactive (MSTI) qHTS assay for identification of artifact compounds. (AID 1845221);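 further: series mostly up to about 54 µM; thiol-reactive compounds lower the probe fluorescence signal; nearly all actives have a fitted effect of over 65% in size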
Procedure, shortened: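 Thiol-reactive compounds detected by quenching of 4 uM MSTI fluorescence (525/598 nm) after 1 h room-temperature dark incubation in PBS pH 7.4, 2% DMSO. qHTS titration; percent inhibition Hill-fitted against Acetyl-MSTI/MSTI controls.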

[4] = tested on: Nanoluciferase (engineered Oplophorus gracilirostris luciferase); assay: Primary Nanoluciferase (NLuc) qHTS assay for identification of artifact compounds. (AID 1845222);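 further: NLuc secreted into diluted conditioned medium of S16 cells; series mostly up to about 54 µM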
Procedure, shortened: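 S16 cell supernatant NLuc, 1:55; cpds qHTS; 15 min RT dark; Nano-Glo substrate 1:100, 5 min; luminescence; Hill fit of % inhibition.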

[5] = Primary redox qHTS assay for identification of artifact compounds. (AID 1845223)
Procedure, shortened: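 Amplex Red (25 uM) and HRP (250 mU/mL) in HBSS, with compounds for 15 min, then 250 uM DTT for 30 min, room temperature, dark. Fluorescence 525/598 nm read; normalized to DMSO and 10 uM DA3003; Hill fit.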

[6] = Quantitative High-Throughput drug screen in 47 multiple myeloma cell lines against the NCATS MIPE library collection: FR4_PLB cell viability assay (AID 1918924; further: nearly all actives have a fitted effect of over 35% in size; further: potency means the concentration at half of the fitted maximal effect)
Procedure, shortened: (§1)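 Inhibition of cell viability is measured here. Each line was plated at 500 cells per well, treated with MIPE 4.0 drugs, kept 48 hours at 37C, then assayed for ATP content by CellTiter-Glo luminescence.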

[7] = Quantitative High-Throughput drug screen in 47 multiple myeloma cell lines against the NCATS MIPE library collection: Delta47_JCRB cell viability assay (AID 1918925; further: nearly all actives have a fitted effect of over 45% in size; further: potency means the concentration at half of the fitted maximal effect)
Procedure, shortened: (§2)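 CellTiter-Glo ATP luminescence gave viability after 48 h compound treatment at 37C of 500 multiple myeloma cells per well. Normalisation used DMSO-only wells as 100% and media-only wells as 0% viability; primary qHTS of approved and investigational drugs.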

[8] = Quantitative High-Throughput drug screen in 47 multiple myeloma cell lines against the NCATS MIPE library collection: EJM_DSMZ cell viability assay (AID 1918926; further: nearly all actives have a fitted effect of over 30% in size; further: potency means the concentration at half of the fitted maximal effect)
Procedure, shortened: as §2

[9] = Quantitative High-Throughput drug screen in 47 multiple myeloma cell lines against the NCATS MIPE library collection: AMO1_DSMZ cell viability assay (AID 1918927; further: nearly all actives have a fitted effect of over 30% in size; further: potency means the concentration at half of the fitted maximal effect)
Procedure, shortened: as §2

[10] = Quantitative High-Throughput drug screen in 47 multiple myeloma cell lines against the NCATS MIPE library collection: ARD_JJKsccE7 cell viability assay (AID 1918929; further: potency means the concentration at half of the fitted maximal effect)
Procedure, shortened: as §2

[11] = Quantitative High-Throughput drug screen in 47 multiple myeloma cell lines against the NCATS MIPE library collection: Karpas620_DSMZ cell viability assay (AID 1918959); further: nearly all actives have a fitted effect of over 30% in size; further: potency means the concentration at half of the fitted maximal effect
Procedure, shortened: as §1

[12] = Quantitative High-Throughput drug screen in 47 multiple myeloma cell lines against the NCATS MIPE library collection: ARP1_JJKsccF8 cell viability assay (AID 1918928; further: nearly all actives have a fitted effect of over 40% in size; further: potency means the concentration at half of the fitted maximal effect)
Procedure, shortened: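 ATP readout (CellTiter-Glo), 48 h drug incubation, 37 °C/5% CO2, 500 cells per well; normalisation to DMSO (100%) and media-only (0%) controls.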

Chain of Phospholipid hydroperoxide glutathione peroxidase GPX4 (Homo sapiens) (P36969 whole entry, looked up): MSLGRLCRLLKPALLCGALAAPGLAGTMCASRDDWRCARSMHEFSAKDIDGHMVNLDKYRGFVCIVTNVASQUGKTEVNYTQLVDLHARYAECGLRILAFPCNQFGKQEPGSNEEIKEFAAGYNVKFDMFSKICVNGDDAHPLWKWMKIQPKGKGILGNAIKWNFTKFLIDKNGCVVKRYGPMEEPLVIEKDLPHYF
Chain of Glutathione peroxidase 1 (Homo sapiens) (P07203 whole entry, looked up): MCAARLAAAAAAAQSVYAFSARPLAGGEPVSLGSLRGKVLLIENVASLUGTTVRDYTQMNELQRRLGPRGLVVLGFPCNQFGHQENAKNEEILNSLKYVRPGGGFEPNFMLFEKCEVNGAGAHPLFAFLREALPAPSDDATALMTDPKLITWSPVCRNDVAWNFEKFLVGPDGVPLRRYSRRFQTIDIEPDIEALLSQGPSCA

COc1cc2nccc(Oc3ccc(NC(=O)Nc4cc(C)on4)c(Cl)c3)c2cc1OC
Potency [1]: inactive | Potency [2]: inactive | Potency [3]: inactive | Potency [4]: inactive | outcome [5]: inactive | Potency [6]: 20.9 µM (active) | Potency [7]: 18.7 µM (active) | Potency [8]: 13.2 µM (active) | Potency [9]: 4.18 µM (active) | Potency [10]: 6.62 µM (active)

CCN(CC)CCCCNc1nc2cc(Cl)c(Cl)cc2nc1-c1ccc(-c2cccs2)s1
Potency [1]: inactive | Potency [2]: 20.2 µM (active) | Potency [6]: 10.5 µM (active) | Potency [7]: 7.43 µM (active) | Potency [8]: 11.8 µM (active) | Potency [9]: 6.62 µM (active) | Potency [10]: 8.33 µM (active) | Potency [11]: 9.35 µM (active)

COC1CCC(C(=O)c2ccc3nc4c(cc3c2)CCCO4)CC1 (configuration not stated)
Potency [1]: inactive | Potency [2]: inactive | Potency [6]: 26.4 µM (active) | Potency [7]: 16.6 µM (active) | Potency [9]: 18.7 µM (active) | Potency [12]: 23.5 µM (active) | Potency [11]: 16.6 µM (active)

CC(C)C[C@@H](N)[C@H](O)C(=O)N[C@H](C(=O)N[C@H](C(=O)N[C@@H](CC(=O)O)C(=O)O)C(C)C)C(C)C
Potency [1]: inactive | Potency [2]: inactive | Potency [6]: inactive | Potency [8]: inactive | Potency [9]: inactive | Potency [12]: inactive | Potency [11]: inactive

CCCCCCCCCCCCCCCC(=O)O[C@H]1[C@@H](O)[C@@H](O)[C@@H]([C@H](NC(=O)[C@@H]2C[C@@H](CCC)CN2C)[C@H](C)Cl)O[C@@H]1SC
Potency [1]: inactive | Potency [2]: inactive | Potency [6]: inactive | Potency [7]: inactive | Potency [8]: inactive | Potency [9]: inactive | Potency [12]: inactive

COc1ccnc(CS(=O)c2nc3ccc(OC(F)F)cc3[nH]2)c1OC (configuration not stated)
Potency [1]: 9.04 µM (active) and inactive | Potency [2]: 16.1 µM (active) | Potency [6]: inactive | Potency [8]: inactive | Potency [9]: inactive | Potency [12]: inactive | Potency [11]: 29.6 µM (active)

CC[C@H](C)C(=O)O[C@H]1C[C@H](O)C=C2C=C[C@H](C)[C@H](CC[C@@H](O)C[C@@H](O)CC(=O)O)[C@H]21
Potency [1]: inactive | Potency [2]: inactive | Potency [6]: inactive | Potency [8]: inactive | Potency [9]: inactive | Potency [10]: inactive | Potency [11]: inactive

CCCC1OC2C[C@@H]3[C@H]4CCC5=CC(=O)C=C[C@]5(C)[C@H]4C(O)C[C@]3(C)[C@]2(C(=O)CO)O1 (some centres not stated)
Potency [1]: inactive | Potency [2]: inactive | Potency [6]: inactive | Potency [8]: 11.8 µM (active) | Potency [9]: inactive | Potency [12]: 0.469 µM (active) | Potency [10]: 0.0118 µM (active) | Potency [11]: inactive

CN1CCN2c3ncccc3Cc3ccccc3C2C1 (configuration not stated)
Potency [1]: inactive | Potency [2]: inactive | Potency [6]: inactive | Potency [7]: inactive | Potency [8]: inactive | Potency [9]: inactive | Potency [12]: inactive | Potency [10]: inactive | Potency [11]: inactive

Nc1ccn([C@@H]2O[C@H](CO)[C@@H](O)[C@H]2O)c(=O)n1
Potency [1]: inactive | Potency [2]: inactive | Potency [6]: inactive | Potency [8]: inactive | Potency [10]: inactive

CCC(c1ccc(O)cc1)C(CC)c1ccc(O)cc1 (configuration not stated)
Potency [1]: inactive | Potency [2]: inactive | Potency [6]: 5.26 µM (active) | Potency [8]: 0.935 µM (active) | Potency [12]: 7.43 µM (active) | Potency [10]: inactive | Potency [11]: inactive

Cn1cc(-c2ccc3nnc(Sc4ccc5ncccc5c4)n3n2)cn1
Potency [1]: inactive | Potency [2]: inactive | Potency [6]: inactive | Potency [7]: 0.469 µM (active) | Potency [11]: 1.18 µM (active)

C[C@@H](O)[C@H]1C(=O)N2C(C(=O)OCOC(=O)C(C)(C)C)=C(SC3CN(C4=NCCS4)C3)[C@H](C)[C@H]12
Potency [1]: inactive | Potency [2]: inactive | Potency [6]: inactive | Potency [7]: inactive | Potency [8]: inactive | Potency [9]: inactive | Potency [12]: inactive | Potency [10]: inactive | Potency [11]: inactive

O=C(O)c1nc(=O)[nH]c(=O)[nH]1
Potency [1]: inactive | activity change, negative = inhibition [2]: 4.26% [at 0.409 µM] (inactive) | Potency [6]: inactive | Potency [8]: inactive | Potency [9]: inactive | Potency [12]: inactive | Potency [10]: inactive | Potency [11]: inactive

CN1CCc2c(n(Cc3ccc(C(=O)NO)cc3)c3ccccc23)C1
Potency [1]: inactive | Potency [2]: inactive | Potency [4]: inactive | outcome [5]: inactive | Potency [6]: 16.6 µM (active) | Potency [12]: 18.7 µM (active)

NC[C@H]1O[C@H](O[C@@H]2[C@@H](O)[C@@H](O[C@H]3O[C@H](CO)[C@@H](O)[C@H](N)[C@@H]3O)[C@H](N)C[C@@H]2N)[C@H](O)[C@@H](O)[C@H]1O
Potency [1]: inactive | Potency [2]: inactive | Potency [6]: inactive | Potency [8]: inactive | Potency [9]: inactive | Potency [10]: inactive | Potency [11]: inactive

C[C@@H]1C[C@H]2[C@@H]3CCC4=CC(=O)C=C[C@]4(C)[C@@]3(F)[C@@H](O)C[C@]2(C)[C@@]1(O)C(=O)CO
Potency [1]: inactive | Potency [2]: inactive | Potency [6]: inactive | Potency [8]: inactive | Potency [9]: inactive | Potency [10]: 0.0093 µM (active) | Potency [11]: inactive

CN1C(=O)C(Cc2c[nH]c3ccccc23)NC1=S (configuration not stated)
Potency [1]: inactive | Potency [2]: inactive | Potency [4]: inactive | outcome [5]: inactive | Potency [6]: inactive | Potency [8]: inactive | Potency [9]: inactive | Potency [10]: inactive | Potency [11]: inactive

CCCCC[C@H](O)C=C[C@H]1[C@H](O)CC(=O)[C@H]1CC=CCCCC(=O)O
Potency [1]: inactive | Potency [2]: inactive | Potency [6]: inactive | Potency [7]: inactive | Potency [9]: inactive | Potency [10]: inactive | Potency [11]: inactive

COc1cc(Nc2nc3ccccc3nc2NS(=O)(=O)c2ccc(NC(=O)c3ccc(C)c(OC)c3)cc2)cc(OC)c1
Potency [1]: inactive | Potency [2]: inactive | Potency [4]: inactive | outcome [5]: inactive

C#CCN(C)CC1=Cc2ccccc2Oc2ccccc21
Potency [1]: inactive | Potency [2]: inactive | Potency [6]: inactive | Potency [8]: inactive | Potency [12]: inactive | Potency [11]: inactive

Nc1[nH]nc2nnc(-c3c(-c4ccccc4)nn4ccccc34)cc12
Potency [1]: inactive | Potency [2]: inactive | Potency [4]: inactive | outcome [5]: inactive | Potency [9]: 1.66 µM (active) | Potency [10]: 2.96 µM (active) | Potency [11]: 16.6 µM (active)
